One may read the AC50 as the midpoint of the concentration-response curve, whichever way the signal moves.

Read-out in experiment [1]: Human Leukocyte Antigen - DR isotype (HLADR), HLA-DRA (gene 3122)
The experiment in a line: BSK_BE3C_HLADR: BioMAP Diversity Plus: BE3C Assay for Human Leukocyte Antigen - DR isotype (HLADR) Biomarker Activity (AID 2283032). Particulars: primary human bronchial epithelial cells; actives raise or lower the signal. In outline: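 Signal came from an ELISA for HLA-DR in human bronchial epithelial primary cells harvested 24 h after treatment; gain- and loss-of-signal fitting used DMSO controls as reference.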

Read-out in experiment [2]: Vascular cell adhesion molecule 1 (VCAM1), VCAM1 (gene 7412)
The experiment is described as follows: BSK_4H_VCAM1: BioMAP Diversity Plus: 4H Assay for Vascular cell adhesion molecule 1 (VCAM1) Biomarker Activity (AID 2283033).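 For outcome: cell-surface VCAM-1 protein measured by ELISA.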 The conditions noted are these: primary human endothelial cells (HUVEC); actives raise or lower the signal. The method in brief:
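Endpoint derived from bidirectional fitting against DMSO controls of VCAM-1 ELISA signal in umbilical vein endothelial cells sampled at 24 h following treatment.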

Read-out in experiment [3]: Interferon-gamma inducible Protein 10 (IP10), CXCL10 (gene 3627)
The experiment in a line: BSK_BE3C_IP10: BioMAP Diversity Plus: BE3C Assay for Interferon-gamma inducible Protein 10 (IP10) Biomarker Activity (AID 2283034). The conditions noted are these: primary human bronchial epithelial cells; actives raise or lower the signal. In outline: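 Using primary human bronchial epithelial cultures, the assay captures IP-10 by ELISA one day (24 h) after exposure. Parallel SRB staining of total protein flags overt cytotoxicity. Fits run bidirectionally relative to DMSO.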

Read-out in experiment [4]: Monokine induced gamma interferon (MIG), CXCL9 (gene 4283)
The experiment is described as follows: BSK_BE3C_MIG: BioMAP Diversity Plus: BE3C Assay for Monokine induced gamma interferon (MIG) Biomarker Activity (AID 2283035).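 For outcome: MIG protein measured by ELISA in BE3C cultures after 24 h of dosing.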 The conditions noted are these: primary human bronchial epithelial cells; actives raise or lower the signal. The method in brief:
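MIG level was determined by ELISA after 24 h chemical treatment of primary human bronchial epithelial cells. Values were fitted bidirectionally with DMSO as the negative control and activity baseline.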

Read-out in experiment [5]: Transforming growth factor beta 1 (TGFb1), TGFB1 (gene 7040)
The experiment in a line: BSK_BE3C_TGFb1: BioMAP Diversity Plus: BE3C Assay for Transforming growth factor beta 1 (TGFb1) Biomarker Activity (AID 2283036;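 for outcome: TGF-b1 protein level measured by ELISA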). Particulars: primary human bronchial epithelial cells; actives raise or lower the signal. In outline: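 In this human primary bronchial epithelial system, an ELISA quantified TGF-b1 one day after dosing. Endpoint changes in either direction were fitted relative to DMSO.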

Read-out in experiment [6]: urokinase plasminogen activator (uPA), PLAU (gene 5328)
The experiment is described as follows: BSK_BE3C_uPA: BioMAP Diversity Plus: BE3C Assay for urokinase plasminogen activator (uPA) Biomarker Activity (AID 2283038).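 For outcome: uPA protein level quantified by ELISA in cell cultures; uPA read one day after compound addition.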 Particulars: primary human bronchial epithelial cells; actives raise or lower the signal. In outline:
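Measured by ELISA: uPA from human primary bronchial epithelial cells 24 h after chemical treatment. Values derive from bidirectional curve fitting with DMSO serving as negative control. Total protein by SRB staining in parallel wells flagged overt cytotoxicity.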

Read-out in experiment [7]: Urokinase-type plasminogen activator receptor (uPAR), PLAUR (gene 5329)
The experiment is described as follows: BSK_BE3C_uPAR: BioMAP Diversity Plus: BE3C Assay for Urokinase-type plasminogen activator receptor (uPAR) Biomarker Activity (AID 2283039).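 For outcome: uPAR protein level measured by ELISA on the cells; cells exposed to compound for one day before measurement.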 Particulars: primary human bronchial epithelial cells; actives raise or lower the signal. The method in brief:
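A uPAR ELISA serves as the readout, taken 24 h after treating primary human bronchial epithelial cells. Responses in either direction are fitted against DMSO, which defines baseline activity.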

Read-out in experiment [8]: Interleukin-6 (IL6), IL6 (gene 3569)
The experiment is described as follows: BSK_CASM3C_IL6: BioMAP Diversity Plus: CASM3C Assay for Interleukin-6 (IL6) Biomarker Activity for (AID 2283040). The conditions noted are these: primary human coronary artery smooth muscle cells; actives raise or lower the signal.

Read-out in experiment [9]: Tissue plasminogen activator (tPA), PLAT (gene 5327)
The experiment is described as follows: BSK_BE3C_tPA: BioMAP Diversity Plus: BE3C Assay for Tissue plasminogen activator (tPA) Biomarker Activity (AID 2283041).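 For outcome: tPA level quantified by ELISA one day after compound addition.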 Particulars: primary human bronchial epithelial cells; actives raise or lower the signal. In outline:
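Bidirectional curve fitting relative to DMSO defined activity, with tPA detected by ELISA in chemically treated human bronchial epithelial primary cells at 24 hours.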

Read-out in experiment [10]: Interleukin-8 (IL8), CXCL8 (gene 3576)
The experiment is described as follows: BSK_CASM3C_IL8: BioMAP Diversity Plus: CASM3C Assay for Interleukin-8 (IL8) Biomarker Activity (AID 2283042).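 Note: IL-8 protein level quantified by ELISA.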 The conditions noted are these: primary human coronary artery smooth muscle cells; actives raise or lower the signal.

Read-out in experiment [11]: Human Leukocyte Antigen - DR isotype (HLADR), HLA-DRA (gene 3122)
The experiment is described as follows: BSK_CASM3C_HLADR: BioMAP Diversity Plus: CASM3C Assay for Human Leukocyte Antigen - DR isotype (HLADR) Biomarker Activity (AID 2283043).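 Note: cell-surface HLA-DR protein level quantified by ELISA.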 Particulars: primary human coronary artery smooth muscle cells; actives raise or lower the signal.

Read-out in experiment [12]: Macrophage colony-stimulating factor (MCSF), CSF1 (gene 1435)
The experiment is described as follows: BSK_CASM3C_MCSF: BioMAP Diversity Plus: CASM3C Assay for Macrophage colony-stimulating factor (MCSF) Biomarker Activity (AID 2283044).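 Note: M-CSF protein amount quantified by ELISA after 24 h exposure.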 Particulars: primary human coronary artery smooth muscle cells; actives raise or lower the signal.

Read-out in experiment [13]: Low-density lipoprotein receptor (LDLR), LDLR (gene 3949)
The experiment in a line: BSK_CASM3C_LDLR: BioMAP Diversity Plus: CASM3C Assay for Low-density lipoprotein receptor (LDLR) Biomarker Activity (AID 2283045).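 Note: LDLR protein level on the cell surface quantified by ELISA.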 The conditions noted are these: primary human coronary artery smooth muscle cells; actives raise or lower the signal.

Read-out in experiment [14]: Monocyte Chemoattractant Protein-1 (MCP1), CCL2 (gene 6347)
The experiment is described as follows: BSK_CASM3C_MCP1: BioMAP Diversity Plus: CASM3C Assay for Monocyte Chemoattractant Protein-1 (MCP1) Biomarker Activity (AID 2283046).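 Note: MCP-1 level quantified by ELISA 24 h after dosing.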 Particulars: primary human coronary artery smooth muscle cells; actives raise or lower the signal.

The nature of experiment [15]: BSK_CASM3C_Proliferation: Cell Proliferation Assessment in the BioMAP Diversity Plus: CASM3C Assay (AID 2283047).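 Note: sulforhodamine B total protein stain as relative cell number at 560 nm; sub-confluent cells exposed 48 h before staining; fitted both ways against DMSO so gain or loss of cell number.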 The conditions noted are these: primary human coronary artery smooth muscle cells.
Read-out in experiment [16]: Monokine induced gamma interferon (MIG), CXCL9 (gene 4283)
The experiment is described as follows: BSK_CASM3C_MIG: BioMAP Diversity Plus: CASM3C Assay for Monokine induced gamma interferon (MIG) Biomarker Activity (AID 2283048).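 Note: MIG protein level measured by ELISA.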 Particulars: primary human coronary artery smooth muscle cells; actives raise or lower the signal.

Read-out in experiment [17]: serum amyloid A (SAA), SAA1 (gene 6288)
The experiment in a line: BSK_CASM3C_SAA: BioMAP Diversity Plus: CASM3C Assay for serum amyloid A (SAA) Biomarker Activity (AID 2283049).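 Note: SAA protein level quantified by ELISA.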 Particulars: primary human coronary artery smooth muscle cells; actives raise or lower the signal.

The nature of experiment [18]: BSK_CASM3C_SRB: Viability Assessment in the BioMAP Diversity Plus: CASM3C Assay (AID 2283050).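 Note: cells exposed to compound for 24 h.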 Particulars: primary human coronary artery smooth muscle cells.
Read-out in experiment [19]: Thrombomodulin, THBD (gene 7056)
The experiment in a line: BSK_CASM3C_Thrombomodulin: BioMAP Diversity Plus: CASM3C Assay for Thrombomodulin Biomarker Activity (AID 2283051).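 Note: thrombomodulin protein level measured by ELISA 24 h after dosing.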 Particulars: primary human coronary artery smooth muscle cells; actives raise or lower the signal.

Read-out in experiment [20]: Plasminogen activator inhibitor-1 (PAI1), SERPINE1 (gene 5054)
The experiment is described as follows: BSK_BE3C_PAI1: BioMAP Diversity Plus: BE3C Assay for Plasminogen activator inhibitor-1 (PAI1) Biomarker Activity (AID 2283037). Particulars: primary human bronchial epithelial cells; actives raise or lower the signal. In outline:
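PAI-1 biomarker levels in treated human bronchial epithelial cells are determined by ELISA at 24 h. Both increases and decreases relative to DMSO are fitted.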

The source made the active and inactive calls. Rule for the calls: active = hit-call score of the fitted dose curve at least 0.9, where 1 is the maximum; inactive = score below 0.9.

Consider `CC(C)(C)OOC(C)(C)CCC(C)(C)OOC(C)(C)C`, for which the result in experiment [1], in experiment [2], in experiment [3], in experiment [4], in [5] and in experiment [6] was inactive. Also, the result in experiment [7], in [8], in experiment [9], in [10], in experiment [11] and in experiment [12] was inactive. Besides, the result in experiment [13], in [14], in experiment [15], in [16], in experiment [17] and in experiment [18] was inactive. Moreover, in [19], the result was inactive.
Regarding `CC(C)(O)c1cnn2c(-c3ccc(F)c(-c4c(F)cccc4C#N)c3)cnc2n1`, the AC50 in experiment [1] is 36500 nM (active); in experiment [3], 31700 nM (active); in experiment [4], 36900 nM (active); in [5] it was 31400 nM (active); in experiment [20], 32100 nM (active); in experiment [6] it was 30200 nM (active). For the same compound, the AC50 in [7] was 36500 nM (active); in experiment [9], 25300 nM (active); in experiment [11], 32900 nM (active); in experiment [15], 26100 nM (active). Further, the outcome in experiment [8], in experiment [10], in [12], in experiment [13], in experiment [14] and in [16] was inactive. The outcome in [17], in [18] and in [19] was inactive.
`Cc1ccc([N+](=O)[O-])cc1`: the outcome in experiment [1], in experiment [2], in experiment [3], in [4], in experiment [5] and in experiment [6] was inactive. The outcome in experiment [7], in experiment [8], in [9], in [10], in [11] and in experiment [12] was inactive. The outcome in experiment [13], in experiment [14], in experiment [15], in experiment [16], in experiment [17] and in [18] was inactive. Moreover, in [19], the outcome was inactive.
For the compound `CC(O)CCO` (stereo not drawn), the result in experiment [1], in experiment [2], in experiment [3], in experiment [4], in [5] and in experiment [6] was inactive. In addition, the result in experiment [7], in experiment [8], in experiment [9], in [10], in experiment [11] and in experiment [12] was inactive. The outcome in experiment [13], in [14], in experiment [15], in [16], in experiment [17] and in experiment [18] was inactive. In [19], the result was inactive.
Turning to `CCOc1cccc(C2(N3CCN(c4ccccc4)CC3)CCC(C)CC2)c1` (stereo not drawn), the result in experiment [1], in experiment [3], in experiment [4], in experiment [5], in [20] and in [6] was inactive. The result in experiment [7], in [8], in experiment [9], in experiment [10], in experiment [11] and in experiment [12] was inactive. In addition, the result in [13], in [14], in experiment [15], in experiment [16], in experiment [17] and in experiment [18] was inactive. Besides, the outcome in experiment [19] was inactive.
For the compound `Nc1ccc(Cc2ccc(N)cc2)cc1`, the result in [1], in [3], in [4], in [5], in experiment [20] and in [6] was inactive. For the same compound, the outcome in experiment [7], in experiment [8], in experiment [9], in [10], in [11] and in experiment [12] was inactive. In addition, the result in experiment [13], in experiment [14], in experiment [15], in experiment [16], in experiment [17] and in experiment [18] was inactive. Besides, the result in experiment [19] was inactive.
Take `CCC[CH2][Sn]([Cl])([CH2]CCC)[CH2]CCC`: the AC50 in experiment [1] is 215 nM (active); in experiment [2], 148 nM (active); in experiment [3], 324 nM (active); in experiment [4] it was 162 nM (active); in experiment [5], 147 nM (active); in [6] it was 148 nM (active). The AC50 in experiment [7] is 148 nM (active); in experiment [8] it was 1500 nM (active); in [9], 227 nM (active); in experiment [10], 1010 nM (active); in experiment [11], 353 nM (active); in experiment [12] it was 273 nM (active). Further, the AC50 is 226 nM (active) in [13]; 383 nM (active) in experiment [14]; 148 nM (active) in experiment [15]; 326 nM (active) in [16]; 148 nM (active) in experiment [17]; 402 nM (active) in experiment [18]. Moreover, the AC50 in experiment [19] is 3970 nM (active).

Values taken from PubChem BioAssay (EPA / NIEHS).
